Reference: PubChem BioAssay (EPA / NIEHS)
Inconclusive results are not listed. Active and inactive are the calls of the source. How the source made its calls: active means hit-call score of the fitted dose curve at least 0.9, where 1 is the maximum; inconclusive means response in the unintended direction; inactive means score below 0.9.

assay: Tanguay_ZF_120hpf_SWIM_legacy: (Legacy) Oregon State University Tanguay Lab 120 Hour Post-fertilization zebrafish Assay for Swim Bladder Malformation (AID 2283654);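 further: swim bladder malformation in each larva scored yes or no under brightfield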
Experimental: Tanguay_ZF_120hpf_legacy is a whole embryo, multiplexed endpoint assay using zebrafish larvae exposed for 120 hours post fertilization on a 96-well plate.Tanguay_ZF_120hpf_SWIM_legacy is one of one assay component(s) measured or calculated from the Tanguay_ZF_120hpf_legacy assay. It is designed to make measurements of zebrafish development as detected with brightfield microscopy of developing zebrafish embryos.Data from the assay component Tanguay_ZF_120hpf_SWIM_legacy was analyzed into 1 assay endpoints. This assay endpoint, Tanguay_ZF_120hpf_SWIM_legacy, was analyzed in the positive analysis fitting direction relative to DMSO as the negative control and baseline of activity. Using a type of morphology reporter, gain-of-signal activity can be used to understand changes in developmentals as they relate to the whole embryo. To generalize the intended target to other relatable targets, this assay endpoint is annotated to the zebrafish development intended target family, where the subfamily is swim bladder morphogenesis.
Zebrafish husbandry: Tropical 5D wild-type adult zebrafish were housed in at an approximate density of 1000 per 100 gallon tank at the Sinnhuber Aquatic Research Laboratory, Oregon State University, Corvallis, OR. Each tank was kept at standard laboratory conditions of 28C on a 14-h light/10-h dark photoperiod in fish water consisting of reverse osmosis water supplemented with a commercially available salt (Instant Ocean). Spawning funnels were placed into the tanks the night prior, and embryos were collected and staged. To increase bioavailability, the chorion was enzymatically removed using pronase (63.6mg/ml, >/= 3.5U/mg, Sigma-Aldrich: P5147) at 4 hours post fertilization (hpf) using a custom automated dechorionator.Chemical exposures: Six hpf dechorionated embryos were placed 1 embryo per well in a 96-well plate prefilled with 90 ul of EM using automated embryo placement systems (AEPS). Ten microliters of each row of dilution plate 2 was added to 2 exposure plates. The final DMSO concentration used was 0.64% (vol/vol). Thirty-two embryos were also exposed to 5uM trimethyltin chloride (positive control). Plates were sealed to prevent evaporation and foil covered to reduce light exposure and kept in a 28C incubator. Embryos were statically exposed until 120 hpf. At 24 hpf, embryos were assessed for photomotor response using a custom photomotor response analysis tool (PRAT) and for developmental toxicity endpoints (MO24: mortality at 24 hpf, DP: developmental progression, SM: spontaneous movement, and NC: notochord distortion). At 120 hpf, locomotor activity was measured using Viewpoint Zebralab and assessed for 18 endpoints. Zebrafish acquisition and analysis program (ZAAP), a custom program designed to inventory, acquire, and manage zebrafish data, was used to collect developmental endpoints as either present or absent (i.e., binary responses were recorded). If mortality occurred for an embryo (at either 24 or 120 hpf), the non-mortality endpoints were not measured.

| Structure (SMILES) | outcome |
| --- | --- |
| O=C1CN(N=Cc2ccc([N+](=O)[O-])o2)C(=O)N1 | inactive |
| NC(=O)N1c2ccccc2C=Cc2ccccc21 | inactive |
| OC[C@H]1O[C@@H]2O[C@H]3[C@H](O)[C@@H](O)[C@@H](O[C@H]4[C@H](O)[C@@H](O)[C@@H](O[C@H]5[C@H](O)[C@@H](O)[C@@H](O[C@H]6[C@H](O)[C@@H](O)[C@@H](O[C@H]7[C@H](O)[C@@H](O)[C@@H](O[C@H]1[C@H](O)[C@H]2O)O[C@@H]7CO)O[C@@H]6CO)O[C@@H]5CO)O[C@@H]4CO)O[C@@H]3CO | inactive |
| CCCCOC(=O)c1ccccc1 | inactive |
| CC[C@H](C)C(=O)O[C@H]1C[C@H](O)C=C2C=C[C@H](C)[C@H](CC[C@@H](O)C[C@@H](O)CC(=O)O)[C@H]21 | inactive |
| O=C(O)c1ccc2c(c1)nc(C(=O)NC1CCN(C3CC3)CC1)n2Cc1cc(-c2ccc(Cl)s2)on1 | inactive |
| c1ccc2cc3ccccc3cc2c1 | inactive |
| OCCNCCO | inactive |
| COS(C)(=O)=O | inactive |
| NC(=O)N(O)[C@@H]1COc2cc(OCc3ccccc3)ccc21 | inactive |
| OCCOCCOCCO | inactive |
| Cn1cc[nH]c1=S | inactive |
| CCCCCCCCCCCCCCCCOS(=O)(=O)O | inactive |
| O=S(=O)(O)c1ccc(N=Nc2c(O)ccc3cc(S(=O)(=O)O)ccc23)cc1 | inactive |
| O=c1[nH]cnc2c1ncn2[C@H]1CC[C@@H](CO)O1 | inactive |
| C=CCc1cc(S(=O)(=O)c2ccc(O)c(CC=C)c2)ccc1O | inactive |
| C[C@@H](Oc1ccc(CNC(=O)c2cccnc2Oc2ccc3c(c2)OCO3)c(F)c1)C(=O)O | inactive |
| CC1(C)C(=O)N(Cl)C(=O)N1Cl | inactive |
| OC(Cn1cncn1)(Cn1cncn1)c1ccc(F)cc1F | inactive |
| CC(C)C(=O)Nc1ccc([N+](=O)[O-])c(C(F)(F)F)c1 | inactive |

| Structure (SMILES) | outcome |
| --- | --- |
| CCCCCCCCCCCCCCO | inactive |
| OCC(CO)(CO)CO | inactive |
| CCc1cccc(CC)c1N | inactive |
| C=CN1CCCC1=O | inactive |
| OC(CCl)CCl | inactive |
| CNC(C)=O | inactive |
| NC(N)=O | inactive |
| COc1cc(C(C)C)c2c(c1)S(=O)(=O)N(COc1cc(=O)n3cccc(OCCN4CCCCC4)c3n1)C2=O | inactive |
| CCCCCCCCCC | inactive |
| c1ccc2c(c1)-c1cccc3c1c-2cc1ccccc13 | inactive |
| COc1cc2c(c(OC)c1OC)-c1ccc(OC)c(=O)cc1[C@@H](NC(C)=O)CC2 | inactive |
| CCCCC(CC)C(=O)OCCOCCOCCOC(=O)C(CC)CCCC (stereo not given) | inactive |
| O=C(O)[C@H](O)[C@@H](O)C(=O)O | inactive |
| CC(C)c1nnc2ccc(-c3ocnc3-c3cc(F)ccc3F)cn12 | inactive |
| CCc1ccc(O)c(C(C)(C)C)c1 | inactive |
| O=S1(=O)CCCO1 | inactive |
| CCOC(N)=O | inactive |
| O=C(O)c1cccc(C[C@@H]2COc3ccc(OCc4nc5cc(F)ccc5s4)cc3[C@@H]2O)c1 | inactive |
| OCc1ccccc1 | inactive |
| Cc1ccc(S(=O)(=O)NC(=O)NN2CCCCCC2)cc1 | inactive |
